Hits are enriched below; roughly 2.3% of the tested compounds scored in any of these assays.
CHRM1 antagonist: blocks human M1 muscarinic receptor; P11229; CHO-K1 hM1, Fluo-8 calcium fluorescence, ACh EC80 antagonist; inhibition, % at 3 µM; 1.3% of 360,000 active; AID 588852;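 active means percent inhibition above its own plate's cutoff, namely the mean of that plate's compound wells plus 3 SD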;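 further: peak over basal fluorescence ratio during 140 s after agonist addition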
Target sequence (P11229 whole entry, looked up): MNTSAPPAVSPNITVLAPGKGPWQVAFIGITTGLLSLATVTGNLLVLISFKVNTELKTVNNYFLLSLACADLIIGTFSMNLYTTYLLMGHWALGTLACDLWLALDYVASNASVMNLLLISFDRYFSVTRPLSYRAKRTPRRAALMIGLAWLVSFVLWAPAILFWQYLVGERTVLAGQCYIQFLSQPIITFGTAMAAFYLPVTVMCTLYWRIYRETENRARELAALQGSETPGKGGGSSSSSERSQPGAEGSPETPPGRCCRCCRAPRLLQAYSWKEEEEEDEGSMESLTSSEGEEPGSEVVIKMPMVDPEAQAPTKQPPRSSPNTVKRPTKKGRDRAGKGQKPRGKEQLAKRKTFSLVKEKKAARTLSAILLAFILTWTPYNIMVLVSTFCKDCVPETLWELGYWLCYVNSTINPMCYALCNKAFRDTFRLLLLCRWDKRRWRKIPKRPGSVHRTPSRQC
CHRM1 PAM: potentiates human M1 receptor response to acetylcholine; P11229; CHO-K1 hM1, Fluo-8 calcium fluorescence, ACh EC20; 0% = ACh EC20, 100% = maximal ACh; activation, % at 3 µM; 0.088% of 360,000 active; AID 588819; in the data active means activation above about 19%, passing the limit was not always enough
M1 PAM parental: counter-screen for M1 PAMs: effect in parental CHO-K1 cells. activation, % at 3 µM. ATP EC20, Fluo-8 calcium fluorescence; 0% at ATP EC20, 100% at ATP max. 0.02% of 360,000 active;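 active means activation above the run cutoff, the mean activation of all test compounds plus 3 SD, cut at about 40% in these data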;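 further: peak over basal fluorescence ratio in a 140 s read after ATP addition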
M1 ag: agonists of human M1 muscarinic receptor; activation, % at 3 µM; P11229; CHO-K1 hM1, Fluo-8 calcium fluorescence, agonist mode; 0% DMSO, 100% acetylcholine EC100; 0.33% of 360,000 active;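 active means activation above the run's mean compound activation plus 3 SD, cut at about 16% in these data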;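 further: peak over basal fluorescence ratio within a 140 s kinetic read after compound addition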
CHO-K1 Ca antag: nonselective inhibitor or artifact in parental CHO-K1 cells. AID 602250. inhibition, % at 3 µM. 0.6% of 360,000 active. ATP-induced calcium, Fluo-8 fluorescence;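 active means inhibition above a per-plate cutoff, the plate's mean sample inhibition plus 3 SD, cut at about 24% in these data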
M1 ag parental: nonselective activator or artifact in parental CHO-K1 cells. Fluo-8 calcium fluorescence; scaled to maximal ATP response, vehicle zero. activation, % at 3 µM. 0.48% of 360,000 active. AID 602248; in the data active means activation above about 15%;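 further: untransfected CHO-K1 host cells lacking M1 receptor as counterscreen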
Numbers stand for hits; . = inactive.

SMILES	CHRM1 antagonist	CHRM1 PAM	M1 PAM parental	M1 ag	CHO-K1 Ca antag	M1 ag parental
CN(CC(=O)Nc1ccccc1Cl)CC(=O)c1c(N)n(Cc2ccccc2)c(=O)n(C)c1=O	.	.	.	.	.	.
COc1ccc(/C=C(\C#N)C(=O)NCc2cccnc2)cc1OC	.	.	.	.	.	.
O=C(O)c1ccc(OS(=O)(=O)c2ccc(Cl)s2)cc1	.	.	.	.	.	.
CCC1C(C#N)=C(SCC(N)=O)NC2=C1C(=O)CC(C)(C)C2 (centres undefined)	.	.	.	.	.	.
O=C(c1cccc(N2C(=O)c3ccccc3C2=O)c1)N1CCCCCC1	.	.	.	.	.	.
Cn1ccc2ccc(C3=CC(=O)C[C@H](c4ccc(F)cc4)C3)cc21	.	.	.	.	.	.
c1ccc(CN2CCN(Cc3nnc(-c4ccccc4)o3)CC2)cc1	35	.	.	.	.	.
CC(=O)OCc1ccc(C2=CC(=O)CC(C)(C)C2=O)cc1	.	.	.	.	24	.
CCN(C[C@H]1N[C@@](C)(C(=O)OC)[C@H]2C(=O)N(Cc3ccccc3)C(=O)[C@@H]12)C(=O)c1ccc(C)cc1	.	.	.	.	.	.
CC(C)CNCC(=O)N1c2ccccc2Sc2ccccc21	93	.	.	.	.	.
CN(C(=O)COC(=O)CN1C(=O)c2cccc([N+](=O)[O-])c2C1=O)c1ccccc1	.	28	.	.	.	.
O=C(c1ccccc1)c1ccc(-n2cnnc2)c([N+](=O)[O-])c1	.	.	.	.	.	22.2
CCOCCCNC(=O)CCc1nnc2ccc(N3CCCCC3)nn12	.	.	.	.	.	.
Oc1ccccc1-c1n[nH]c(-c2ccccc2O)n1	.	.	.	.	.	17.3
COc1ccc(C(=O)N/N=C/c2sc3ccccc3c2O)cc1	.	.	.	.	.	.
COc1ccc(C(=O)NC(C(=O)NCc2ccccn2)C(C)C)cc1 (centres undefined)	.	.	.	.	.	.
COC(=O)CSc1nc2c(c(=O)n(C)c(=O)n2C)n1CCCc1ccccc1	.	.	.	.	.	.
CCCC(C(=O)Nc1ccc(S(=O)(=O)N2CCOCC2)cc1)c1ccccc1 (centres undefined)	.	.	.	20	.	19
CN1CCN(Cc2cn[nH]c2-c2ccc(F)cc2F)[C@@H](c2ccccc2)C1	21	.	.	46	.	.
COCCN1CCC(CNCc2cn(-c3cc(C)ccc3C)nc2-c2ccccc2)C1 (centres undefined)	.	.	.	.	26.1	.
CCC(C)NC(=O)c1ccc(CN2CCc3ccccc3C2)cc1 (centres undefined)	65	.	.	.	.	.
O=C(CCc1ccccc1)Nc1ccnn1C1CCN(C/C=C/c2ccccc2)CC1	.	.	.	.	.	.
CC(C)c1cccc(OCC(=O)Nc2ccc(S(=O)(=O)Nc3ccccn3)cc2)c1	.	.	.	.	.	.
CC(C)=CCN1CCN(Cc2cc(F)ccc2-n2nc(C)cc2C)CC1CCO (centres undefined)	.	.	.	.	.	.
NC(=O)C1=C(c2ccccc2)c2ccccc2C1=O	.	.	.	.	28	.
SMILES	CHRM1 antagonist	CHRM1 PAM	M1 PAM parental	M1 ag	CHO-K1 Ca antag	M1 ag parental
COc1ccc(C(CC(=O)O)NS(=O)(=O)c2ccc3c(c2)NC(=O)CO3)cc1 (centres undefined)	.	.	.	.	.	.
O=C(Nc1cccc(Cl)c1)Nc1ccc(Br)cc1F	33	.	.	.	.	.
CC(C)c1ccc(CNC(=O)C(=O)Nc2nccs2)cc1	.	.	.	.	.	.
COc1ccc(NS(=O)(=O)c2ccc(N3CCCCC3)c(NC(=O)C(C)NC(N)=O)c2)cc1 (centres undefined)	.	.	.	.	.	.
O=C1NC(=O)C2(CCC(C3CCCCC3)CC2)N1 (centres undefined)	.	.	.	.	.	.
C=CCOc1ccc(C=CC(=O)c2c(O)c(OC)c(OC)c(OC)c2OC)cc1	.	.	.	.	.	.
COC(=O)c1ccc(CNC(=O)c2cc(S(=O)(=O)NCc3ccccc3)ccc2C)cc1	.	.	.	.	24	.
CCC(C)(CN(C)C)OC(=O)c1ccccc1 (centres undefined)	.	.	.	.	.	.
Cc1ccc(-c2csc(=Nc3cccnc3)n2CCCn2ccnc2)cc1C	41	.	.	.	.	.
O=S(=O)(O)c1cc(O)ccc1O	.	.	.	34.8	.	.
Oc1ccc(/C=N/Nc2nc(-c3cccnc3)nc3ccccc23)c(O)c1	.	.	.	.	.	.
CC(=O)Nc1ccccc1OCC(=O)c1cc(C)n(Cc2cccs2)c1C	32	.	.	.	.	.
CCc1nc(Cl)c(C#N)c2c1CCCC2	.	.	.	.	.	.
Cc1ccc(NS(=O)(=O)c2ccc(C(=O)NCC(c3ccco3)N(C)C)cc2)cc1 (centres undefined)	.	.	.	.	.	26.1
O=[N+]([O-])c1ccc(C(=S)N2CCCC2)cc1	.	.	.	.	.	.
O=C1N/C(=C/c2ccc(N3CCCC3)cc2)C(=O)N1c1ccccc1	.	.	.	.	.	.
COc1cc(NC(=O)Nc2cccc([N+](=O)[O-])c2)cc(OC)c1	.	.	.	.	.	15
CCOC(=O)CSc1cc(C)nc2ccc(OC)cc12	.	.	.	.	24	.
Nc1nc(Nc2cccc(F)c2)nc(NCCO)c1[N+](=O)[O-]	.	.	.	.	.	15
COc1ccccc1CCNC(C)CCc1ccc(O)cc1 (centres undefined)	.	.	.	.	.	.
Cn1c(C(=O)NCCCN2CCc3ccccc3C2)cc2c(=O)n(C)c3ccccc3c21	34	.	.	.	.	.
Cc1ccc(N/C(N)=N/c2nc(C)cc(C)n2)cc1	.	.	.	.	.	.
CC(C)=CCN1CCN(Cc2nc(-c3ccccc3)cs2)CC1CCO (centres undefined)	34	.	.	.	.	.
Cc1nc(SCC(=O)O)c(C#N)c(C)c1CC(=O)c1ccccc1	.	.	.	.	.	.
COc1ccccc1C(=O)OCC(=O)NC(C)CCc1ccccc1 (centres undefined)	.	.	.	.	.	.
CC(=O)NC(c1ccc(F)c(F)c1)c1nc(-c2cnc3ccccc3c2)cs1 (centres undefined)	.	.	.	.	.	.

Screening data as filed in PubChem BioAssay.
